The values below come from PubChem BioAssay (NCATS).

Records with an inconclusive call do not appear. The source made the active and inactive calls. Unless noted, calls come from the whole dose curve; as a rule, active = well fitted curve in the direction sought with a large enough effect; inconclusive = small, poorly fitted or top-dose-only effect, or another doubt; inactive = no such curve, though single readings can be large; an effect the other way counts as inactive or inconclusive.

Experiment [1] is described as follows: Cell Viability - NIH 3T3 (AID 541).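 For activity change, negative = cytotoxicity: plate controls were DMSO alone for no effect and tamoxifen positive control for full effect.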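 Note: cells exposed to compound for 40 hours; nearly all actives have a fitted effect of over 25% in size.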 Note: potency is the fitted concentration of half-maximal effect. The settings on record: NIH 3T3 cell viability, qHTS; activity change, negative = cytotoxicity: at 92.2 µM (top of the series). An outline of the steps: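 In this cytotoxicity screen, acute toxicity is scored as an ATP drop measured by CellTiter-Glo in NIH 3T3 fibroblasts following a 40 hr, 37 °C incubation with compound.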
In general terms: qHTS replaces the single test concentration by a dilution series.

The nature of experiment [2]: Cell Viability - H-4-II-E (AID 543).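 Note: cells exposed to compound for 40 hours; % is set by controls: 0 for no effect and ±100 for the full control effect; nearly all actives have a fitted effect of over 35% in size.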 The gist of the method: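 AC50 from Hill-modelled qHTS concentration-response curves. H-4-II-E rat hepatoma cells in complete medium, 40 hr exposure at 37 °C, viability by CellTiter-Glo ATP luminescence.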
Experiment [3] in a line: Cell Viability - LYMP2-014 (AID 983).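 Note: plate controls were DMSO only for no effect and 92 µM tetraoctylammonium bromide for full effect; nearly all actives have a fitted effect of over 50% in size.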 The gist of the method:
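Quantitative HTS in lymphoblastoid cells: 24 hr compound exposure, then CellTiter-Glo ATP luminescence. Positive control was tetraoctylammonium bromide, 6.4pM to 92 uM.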

Experiment [4] in a line: Cell Viability - LYMP2-018 (AID 985).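 Note: plate controls were DMSO only for no effect and tetraoctylammonium bromide at 92 µM for full effect; nearly all actives have a fitted effect of over 50% in size.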 An outline of the steps:
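In this qHTS viability assay, cells are treated for 24 hr and cellular ATP is quantified by luciferase-based luminescence, with tetraoctylammonium bromide as positive control.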

Experiment [5] in a line: Cell Viability - LYMP2-024 (AID 988).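 Note: plate controls were DMSO only for no effect and 92 µM tetraoctylammonium bromide for full effect; nearly all actives have a fitted effect of over 60% in size.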 An outline of the steps: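 Cells at 2500 per well received compound for 24 hr after a 5 hr settling period. Viability was scored by CellTiter-Glo luminescence, with AC50 from Hill fits.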
In experiment [6] the target is Estrogen receptor (Homo sapiens) (UniProt P03372). The experiment is described as follows: qHTS assay for small molecule antagonists of estrogen receptor alpha signaling (AID 588513; active = well fitted curve in the direction sought with a large enough effect in the signal ratio, with a control signal flat, not every such curve was filed as active; the % refers to the signal ratio; note: % is set by controls: 0 for no effect and ±100 for the full control effect). An outline of the steps:
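Beta-lactamase reporter, antagonist mode, HEK 293 GripTite cells; 0.5nM E2 stimulus, 18 h, 37 C; CCF4 dye 2 h RT; fluorescence. IC50 and efficacy from Hill fits, normalized to E2 and DMSO.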

Experiment [7] has the same target. The experiment is described as follows: qHTS assay for small molecule agonists of estrogen receptor alpha signaling (AID 588514; calls by dose curve;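 note: 0% = vehicle only and 100% = reference agonist; nearly all actives have a fitted effect of over 70% in size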). An outline of the steps: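 Fluorescence from CCF4 cleavage reports ER-alpha-driven beta-lactamase expression in HEK 293 cells treated 18 hrs at 37 C. Data normalized to 17-beta-estradiol (20 nM) and DMSO, fitted to Hill equation.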
The target in experiment [8] is Glucocorticoid receptor (Homo sapiens) (UniProt P04150). The experiment is described as follows: qHTS assay for small molecule agonists of glucocorticoid receptor signaling (AID 588532; active = well fitted curve in the direction sought with a large enough effect in the signal ratio, with a control signal flat; the % refers to the signal ratio;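 note: 100% = dexamethasone at 0.1 µM and 0% = DMSO only wells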). The settings on record: HeLa MMTV-bla, beta-lactamase ratio, agonist, 18 h; stronger effect = higher value; percent of dexamethasone control, DMSO zero. The gist of the method:
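MMTV-bla HeLa beta-lactamase reporter cells in 1% charcoal/dextran FBS medium, compounds up to 92 uM for 18 h at 37 C, CCF4 readout; normalized to 0.1 uM dexamethasone (100%), EC50 and efficacy from Hill fits.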

For experiment [9] the target is unchanged. Description: qHTS assay for small molecule antagonists of glucocorticoid receptor signaling (AID 588533; active = well fitted inhibition curve with a large enough effect in the signal ratio, with a control signal flat, not every such curve was filed as active; the % refers to the signal ratio;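 note: cells stimulated with 2 nM dexamethasone as agonist; % is set by controls: 0 for no effect and ±100 for the full control effect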). The gist of the method:
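Antagonist-mode qHTS: compound titrations added to GRE-bla HeLa cells, then dexamethasone 2 nM final; 18 h, 37 C. CCF4 FRET fluorescence normalized to dexamethasone and DMSO; IC50 from Hill fit.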

Experiment [10] concerns the target Peroxisome proliferator-activated receptor delta (Homo sapiens) (UniProt Q03181). The experiment is described as follows: qHTS assay for small molecule agonists of peroxisome proliferator-activated receptor delta signaling (AID 588534; calls by dose curve;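 note: 0% = DMSO basal wells and 100% = positive control agonist at 10 µM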). An outline of the steps:
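EC50 and efficacy values derive from Hill fits of a concentration series in a beta-lactamase reporter cell assay. Exposure is 18 hrs at 37 C, with CCF4 fluorescence as the readout.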

The nature of experiment [11]: qHTS assay for small molecule antagonists of peroxisome proliferator-activated receptor delta signaling (AID 588535; active = well fitted inhibition curve with a large enough effect in the signal ratio, with a control signal flat, not every such curve was filed as active; the % refers to the signal ratio;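 for max response: cells co-treated with a PPAR-delta agonist as stimulator during compound exposure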). The settings on record: HEK293T PPARd-UAS-bla, beta-lactamase FRET ratio, 18 h; 460 nm channel. The gist of the method: (§1)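 Beta-lactamase reporter read-out (405 nm excitation, 460/530 nm emission) after CCF4 loading for 2 hrs at RT. HEK293T PPAR-delta-UAS-bla cells, 2% charcoal/dextran FBS, compounds for 18 hrs at 37 C. Hill fit gave IC50 and efficacy.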

The target of experiment [12] is Peroxisome proliferator-activated receptor delta (Homo sapiens) (UniProt Q03181). The description is as above. The gist of the method: as §1
Sequence of Peroxisome proliferator-activated receptor delta (Homo sapiens) (Q03181 whole entry, looked up): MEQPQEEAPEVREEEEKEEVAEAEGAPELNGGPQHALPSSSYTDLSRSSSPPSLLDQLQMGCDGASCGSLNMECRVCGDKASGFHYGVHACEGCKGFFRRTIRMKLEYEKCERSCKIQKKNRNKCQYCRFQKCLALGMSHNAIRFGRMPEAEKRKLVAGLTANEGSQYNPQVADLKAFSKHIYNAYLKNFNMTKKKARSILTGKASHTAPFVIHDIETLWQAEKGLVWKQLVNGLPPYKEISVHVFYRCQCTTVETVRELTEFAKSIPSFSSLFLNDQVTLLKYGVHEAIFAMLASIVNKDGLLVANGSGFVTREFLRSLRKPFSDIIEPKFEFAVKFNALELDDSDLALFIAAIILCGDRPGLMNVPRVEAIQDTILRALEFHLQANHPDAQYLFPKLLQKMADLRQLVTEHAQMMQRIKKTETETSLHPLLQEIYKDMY
Experiment [13] addresses Peroxisome proliferator-activated receptor gamma (Homo sapiens) (UniProt P37231). The experiment is described as follows: qHTS assay for small molecule antagonists of peroxisome proliferator-activated receptor gamma signaling (AID 588537; active = well fitted inhibition curve with a large enough effect in the signal ratio, with a control signal flat, not every such curve was filed as active; the % refers to the signal ratio;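 note: reporter cells co-stimulated with 50 nM rosiglitazone agonist during compound treatment; % of control where 0% means no effect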). The gist of the method:
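Read-out: CCF4 fluorescence (ex 405, em 460/530 nm) after 2 h at RT. Cells were HEK293 carrying a UAS-bla reporter and treated 16 h at 37 C with compound plus rosiglitazone (50 nM final). Normalized to rosiglitazone and DMSO.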

In experiment [14] the target is Voltage-gated inwardly rectifying potassium channel KCNH2 (Homo sapiens) (UniProt Q12809). Description: qHTS Assay for Small Molecule Inhibitors of the Human hERG Channel Activity (AID 588834).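 Note: top concentration of the series differs between compounds; % is set by controls: 0 for no effect and ±100 for the full control effect; lower thallium flux fluorescence means stronger hERG block; nearly all actives have a fitted effect of over 50% in size.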 An outline of the steps: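 Thallium-flux (FluxOR) read-out on FDSS: fluorescence read 10 s before and 2 min after stimulation buffer. hERG-BacMam-transduced U2OS cells, compound exposure about 10 min. AC50 by standard Hill equation.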
Sequence of Voltage-gated inwardly rectifying potassium channel KCNH2 (Homo sapiens) (Q12809 whole entry, looked up): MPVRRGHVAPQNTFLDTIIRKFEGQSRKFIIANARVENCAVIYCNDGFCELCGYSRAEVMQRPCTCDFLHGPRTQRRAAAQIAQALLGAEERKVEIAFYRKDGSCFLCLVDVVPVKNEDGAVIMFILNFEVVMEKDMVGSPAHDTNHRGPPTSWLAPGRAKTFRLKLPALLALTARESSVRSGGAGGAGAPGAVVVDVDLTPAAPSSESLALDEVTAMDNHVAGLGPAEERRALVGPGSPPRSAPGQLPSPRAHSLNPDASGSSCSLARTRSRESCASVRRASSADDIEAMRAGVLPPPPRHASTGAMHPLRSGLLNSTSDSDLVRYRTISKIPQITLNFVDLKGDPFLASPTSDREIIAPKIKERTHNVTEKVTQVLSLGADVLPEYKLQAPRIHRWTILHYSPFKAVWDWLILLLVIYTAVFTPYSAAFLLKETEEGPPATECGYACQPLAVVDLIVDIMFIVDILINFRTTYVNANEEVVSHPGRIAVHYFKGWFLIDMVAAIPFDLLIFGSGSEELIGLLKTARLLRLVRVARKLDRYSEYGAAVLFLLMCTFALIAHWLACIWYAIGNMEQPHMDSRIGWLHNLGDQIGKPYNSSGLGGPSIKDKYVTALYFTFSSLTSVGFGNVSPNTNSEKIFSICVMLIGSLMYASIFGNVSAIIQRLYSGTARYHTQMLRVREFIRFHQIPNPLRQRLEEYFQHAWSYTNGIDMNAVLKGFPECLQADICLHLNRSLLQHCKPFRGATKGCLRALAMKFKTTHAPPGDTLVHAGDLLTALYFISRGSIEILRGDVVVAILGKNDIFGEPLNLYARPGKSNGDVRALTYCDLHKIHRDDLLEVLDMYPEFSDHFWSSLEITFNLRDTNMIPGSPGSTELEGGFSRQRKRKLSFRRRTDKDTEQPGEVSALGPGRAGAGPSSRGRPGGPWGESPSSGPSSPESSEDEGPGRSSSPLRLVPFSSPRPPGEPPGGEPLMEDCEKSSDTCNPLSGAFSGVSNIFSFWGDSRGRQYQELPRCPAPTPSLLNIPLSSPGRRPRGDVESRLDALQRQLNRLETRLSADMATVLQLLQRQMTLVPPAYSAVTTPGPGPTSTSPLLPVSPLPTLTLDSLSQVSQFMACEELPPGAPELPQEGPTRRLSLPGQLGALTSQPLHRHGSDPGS

Experiment [15] in a line: qHTS assay for small molecule disruptors of the mitochondrial membrane potential - 5 hr assay (AID 651755; calls by dose curve; note: nearly all actives have a fitted effect of over 40% in size; note: potency is the fitted concentration of half-maximal effect). An outline of the steps:
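Read-out: ratiometric Mito-MPS fluorescence, green monomer (ex 490/em 535) vs red mitochondrial aggregate (ex 540/em 590). HepG2 cells treated 5 hr at 37C before 30 min dye loading.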

Experiment [16] can be described thus: qHTS assay for environmental chemicals that activate the Aryl hydrocarbon Receptor (AhR) signaling pathway (AID 651777). Note: % of control where 0% means no effect; nearly all actives have a fitted effect of over 15% in size. Particulars: 1A2-DRE human hepatoma cells, luciferase, 24 h; activation: stronger effect = higher value. The gist of the method: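 Concentration–response screening used 1,200 1A2-DRE cells per well, 24 hr compound exposure (37 C, 5% CO2), and One-Glo luminescence as the AhR-driven CYP1A2 reporter signal.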

Experiment [17] in a line: MultiTox-Fluor Cytotoxicity Assay - LYMP1-001 - Live Cells (AID 947).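 Note: 0% = DMSO only and full inhibition = tetraoctylammonium bromide control.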
Experiment [18] deals with Peroxisome proliferator-activated receptor gamma (Homo sapiens) (UniProt P37231). The experiment is described as follows: qHTS assay for small molecule agonists of peroxisome proliferator-activated receptor gamma signaling (AID 588536; active = well fitted curve in the direction sought with a large enough effect in the signal ratio, with a control signal flat, not every such curve was filed as active; the % refers to the signal ratio;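 note: 0% = DMSO basal wells and 100% = rosiglitazone at 2 µM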). An outline of the steps: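 Cells were plated and held 6–6.5 h at 37 C, then compounds were added as a titration series. After a further 16 h, CCF4 dye was loaded for 2 h at room temperature and emission at 460/530 nm recorded.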
Sequence of Peroxisome proliferator-activated receptor gamma (Homo sapiens) (P37231 whole entry, looked up): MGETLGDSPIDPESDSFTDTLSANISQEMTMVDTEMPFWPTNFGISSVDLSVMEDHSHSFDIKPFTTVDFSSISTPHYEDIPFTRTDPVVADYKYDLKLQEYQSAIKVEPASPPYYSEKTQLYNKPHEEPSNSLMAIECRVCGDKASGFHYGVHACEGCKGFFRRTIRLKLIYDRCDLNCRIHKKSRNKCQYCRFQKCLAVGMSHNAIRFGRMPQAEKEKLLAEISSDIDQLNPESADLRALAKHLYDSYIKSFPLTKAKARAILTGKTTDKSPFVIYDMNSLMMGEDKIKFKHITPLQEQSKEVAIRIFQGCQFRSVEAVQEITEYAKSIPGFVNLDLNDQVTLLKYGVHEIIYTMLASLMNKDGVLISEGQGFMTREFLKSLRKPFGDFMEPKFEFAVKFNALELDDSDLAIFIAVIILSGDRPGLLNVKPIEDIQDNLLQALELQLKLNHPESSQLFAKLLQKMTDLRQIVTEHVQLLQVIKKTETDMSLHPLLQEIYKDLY

A short description of experiment [19]: qHTS assay for small molecule agonists of the antioxidant response element (ARE) signaling pathway (AID 651741; active = well fitted activation curve with a large enough effect in the signal ratio; the % refers to the signal ratio; note: potency is the fitted concentration of half-maximal effect; for activation: % of control where 0% means no effect). An outline of the steps:
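HepG2 ARE-bla reporter cells, 2,000/well; 5 h settle at 37 C/5% CO2; compound pin transfer (23 nL, DMSO); 16 h at 37 C; LiveBLAzer B/G FRET substrate, 2 h RT; fluorescence intensity read.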

Experiment [20] can be described thus: qHTS assay for small molecule activators of the nuclear factor-kappa B (NF-kB) signaling pathway (AID 651749; active = well fitted activation curve with a large enough effect in the signal ratio; the % refers to the signal ratio; note: % of control where 0% means no effect). Particulars: NF-kB-bla ME-180 cells, beta-lactamase FRET ratio, 16 h; stronger effect = higher value. An outline of the steps: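 NF-kB-bla ME-180 cells, 2,000/well; 23 nL compound or DMSO pinned; 16 hr, 37C/5% CO2; beta-lactamase FRET read-out.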

Sequence of Glucocorticoid receptor (Homo sapiens) (P04150 whole entry, looked up): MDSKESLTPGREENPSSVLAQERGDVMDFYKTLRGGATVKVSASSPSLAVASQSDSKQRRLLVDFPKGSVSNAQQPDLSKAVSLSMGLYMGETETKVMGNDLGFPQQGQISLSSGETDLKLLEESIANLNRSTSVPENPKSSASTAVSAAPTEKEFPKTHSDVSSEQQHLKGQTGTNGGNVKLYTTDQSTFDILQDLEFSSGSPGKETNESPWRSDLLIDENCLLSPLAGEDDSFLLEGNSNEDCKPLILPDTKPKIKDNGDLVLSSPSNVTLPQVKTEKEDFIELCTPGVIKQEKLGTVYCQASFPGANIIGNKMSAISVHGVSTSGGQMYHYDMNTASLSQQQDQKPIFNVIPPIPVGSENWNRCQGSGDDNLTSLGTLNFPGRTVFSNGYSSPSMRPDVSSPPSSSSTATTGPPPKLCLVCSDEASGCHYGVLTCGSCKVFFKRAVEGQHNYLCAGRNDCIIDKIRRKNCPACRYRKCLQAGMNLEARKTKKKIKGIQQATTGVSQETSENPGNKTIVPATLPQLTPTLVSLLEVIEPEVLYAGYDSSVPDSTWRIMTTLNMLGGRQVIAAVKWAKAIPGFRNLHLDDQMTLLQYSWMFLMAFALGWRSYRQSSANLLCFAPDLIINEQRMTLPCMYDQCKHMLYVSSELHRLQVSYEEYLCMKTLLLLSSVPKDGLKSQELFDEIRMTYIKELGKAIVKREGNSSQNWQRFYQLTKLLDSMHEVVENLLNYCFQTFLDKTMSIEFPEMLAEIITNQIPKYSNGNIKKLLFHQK
Sequence of Estrogen receptor (Homo sapiens) (P03372 whole entry, looked up): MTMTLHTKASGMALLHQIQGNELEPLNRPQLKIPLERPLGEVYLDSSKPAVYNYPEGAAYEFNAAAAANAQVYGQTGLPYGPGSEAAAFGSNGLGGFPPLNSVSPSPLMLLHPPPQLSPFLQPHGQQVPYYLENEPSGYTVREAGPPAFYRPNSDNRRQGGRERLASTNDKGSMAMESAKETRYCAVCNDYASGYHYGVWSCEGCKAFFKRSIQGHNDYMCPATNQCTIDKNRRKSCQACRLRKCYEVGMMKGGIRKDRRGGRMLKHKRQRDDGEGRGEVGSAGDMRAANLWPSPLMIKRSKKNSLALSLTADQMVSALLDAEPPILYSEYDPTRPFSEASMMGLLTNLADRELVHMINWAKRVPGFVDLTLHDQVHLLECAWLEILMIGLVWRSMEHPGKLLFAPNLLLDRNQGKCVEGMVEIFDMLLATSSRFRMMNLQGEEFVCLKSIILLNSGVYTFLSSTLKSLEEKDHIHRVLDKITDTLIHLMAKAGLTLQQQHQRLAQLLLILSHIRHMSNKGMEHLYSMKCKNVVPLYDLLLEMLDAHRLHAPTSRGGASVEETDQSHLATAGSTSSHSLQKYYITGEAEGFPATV

For `CCCCCCCCCCCCCl`, the Potency result in experiment [1], in experiment [2], in experiment [3], in [4], in experiment [5] and in experiment [6] was “inactive” in each case. In addition, the Potency entry in [7], in experiment [13], in experiment [14] and in experiment [15] was “inactive” in each case. In addition, the activation in [8] is 2.7% (inactive); in experiment [16], 1.8% (inactive). For the same molecule, the molecule was called inactive in experiment [9], in experiment [10] and in experiment [12]. Further, the max response in experiment [11] was determined as 10.4%.
Turning to `ClCCBr`, the Potency entry in experiment [2], in [3], in experiment [4], in [5], in experiment [6] and in experiment [7] was “inactive” throughout. The Potency result in [13], in [19] and in [15] was “inactive” throughout. Further, the molecule was called inactive in experiment [17], in experiment [12] and in [18]. Besides, in [11], the max response is -34.3%. For the same molecule, the results for the activation in experiment [20] and in experiment [16] were 0.431% (inactive) and 3.31% (inactive), respectively.
On to `Cc1cccc(C)c1N`, for which the Potency entry in [1], in experiment [2], in experiment [3], in [5], in experiment [6] and in [7] was “inactive” in each case. For the same molecule, the Potency entry in [14], in experiment [19] and in experiment [15] was “inactive” each time. Also, the result in experiment [17], in [10], in [12] and in [18] was inactive. The activation in [8] was 0.219% (inactive); in experiment [20], -1.09% (inactive). Besides, in experiment [11], the max response is 17.3%.
For `Cc1ccc(N)c(N)c1`, the Potency is 5.01 µM (active) in experiment [1] and 37.6 µM (active) in experiment [19]. In experiment [2], the Potency entry is “inactive”. Besides, the values for the activation in experiment [8] and in experiment [20] were 0.413% (inactive) and -0.795% (inactive), respectively.
With `CCCCOC(=O)c1ccccc1N`, the Potency result in experiment [1], in experiment [2], in experiment [3], in experiment [14] and in [15] was “inactive” throughout. For the same molecule, the outcome in experiment [17], in experiment [9], in experiment [10], in experiment [12] and in [18] was inactive. The figures for the activation in experiment [8] and in [20] were -1.38% (inactive) and -0.998% (inactive), respectively. Further, in experiment [11], the max response is -36.1%.
Take `Oc1c(Cl)cccc1Cl`: the Potency result in [2], in experiment [3], in [4], in experiment [5], in experiment [6] and in experiment [7] was “inactive” throughout. Besides, the Potency result in experiment [14] and in experiment [15] was “inactive” in each case. In addition, the molecule was called inactive in experiment [17], in experiment [10], in [12] and in experiment [18]. The max response in experiment [11] is 38.7%. Moreover, the values for the activation in experiment [20] and in experiment [16] were -0.406% (inactive) and 0.939% (inactive), respectively.
With `Oc1ccc(Cl)c(Cl)c1`, the Potency result in experiment [2], in experiment [3], in [4], in [5], in experiment [6] and in [13] was “inactive” throughout. Also, the Potency result in experiment [14] is “inactive”. Also, the molecule was called inactive in experiment [10], in experiment [12] and in [18]. Besides, the max response in experiment [11] was -12.5%. In [15], the Potency was 42.2 µM (active). In addition, the activation in experiment [16] is 1.35% (inactive).
On to `CCOC(=O)C1OC1(C)c1ccccc1` (configuration not stated), for which the Potency entry in [1], in experiment [3], in [5], in [13], in experiment [14] and in [15] was “inactive” throughout. Also, the molecule was classed as inactive in experiment [17], in [9] and in [18]. The activation in [8] was -3.51% (inactive); in experiment [16], -0.466% (inactive).
Consider `Nc1cc(Cl)cc(Cl)c1`, for which the Potency entry in experiment [1], in experiment [2], in [3], in [4], in [13] and in experiment [15] was “inactive” each time. Further, the molecule was called inactive in experiment [17], in [10], in experiment [12] and in [18]. In addition, in experiment [11], the max response is -13.8%. Also, the results for the activation in [20] and in experiment [16] were 0.8% (inactive) and -0.276% (inactive), respectively.
